Among the data in PubChem BioAssay (NCI) are growth values, retold here.

Structures are written as SMILES. About 83,000 compounds went through this panel and 20% of them were active in at least one assay; those are over-represented in the sample as a whole.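 48-hour exposure, single concentration, 96-well plates; percent growth endpoint where 0 means no net growth. Active: below 10.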 A number with no mark means an inactive call. Activity calls are given as the source filed them.

The experiment has as its system HL-60(TB) leukemia. The experiment in a line: NCI-60 one-dose screen, 48 h (100 = growth as untreated, 0 = no growth, -100 = all killed). Conditions: 10 µM unless noted.
With `CCN(CC)c1ccc2c(c1)OS(=O)(=O)N=C2`, the growth was 101%.
Regarding `O=C(Nc1nc(-c2ccc(Cl)cc2)nc2c1sc(=S)n2-c1ccccc1)C(F)(F)F`, the growth is 69.2%.
For `Oc1ccc2ccccc2c1N=Nc1ccccn1`, the growth is -32.4% (active).
In the case of `CCCCCCC/C=C/[C@H]1O[C@]2(O)C(=O)C=C3C[C@@H](O[C@@H]4O[C@H](CO)[C@@H](O)C(O)[C@@H]4O)C[C@@H]3[C@H]2C=C1C` (stereo not given in full), the growth is -46.4% (active).
Take `NS(=O)(=O)N(c1cc(C(F)(F)F)cc(C(F)(F)F)c1)C1CCN(Cc2ccc(F)cc2)CC1`: the growth was 26.3%.
